According to PubChem BioAssay (NCATS):
Values joined by “and” are separate entries in the source; they are usually repeats but may differ in a detail not shown here. Equal entries are not always repeated. Records with an inconclusive call do not appear. Active and inactive are the calls of the source. Unless noted, the call rests on the fitted dose curve; in most records, active means well fitted curve in the direction sought with a large enough effect; inconclusive means small, poorly fitted or top-dose-only effect, or another doubt; inactive means no such curve, though single readings can be large; an effect the other way counts as inactive or inconclusive.

What was measured:
[1] = target: Cellular tumor antigen p53 (Homo sapiens) (UniProt P04637); experiment: Primary qHTS for small molecule compounds that upregulate eGFP-tagged delta133p53alpha (in N-terminal) cells. (AID 2060322); conditions: NCI-H358 eGFP-delta133p53alpha fluorescence, 24 h; activation: active compounds read high;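 further: 0% = DMSO vehicle and 100% = reference activator; nearly all actives have a fitted effect of over 75% in size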
Sequence of Cellular tumor antigen p53 (Homo sapiens) (P04637 whole entry, looked up): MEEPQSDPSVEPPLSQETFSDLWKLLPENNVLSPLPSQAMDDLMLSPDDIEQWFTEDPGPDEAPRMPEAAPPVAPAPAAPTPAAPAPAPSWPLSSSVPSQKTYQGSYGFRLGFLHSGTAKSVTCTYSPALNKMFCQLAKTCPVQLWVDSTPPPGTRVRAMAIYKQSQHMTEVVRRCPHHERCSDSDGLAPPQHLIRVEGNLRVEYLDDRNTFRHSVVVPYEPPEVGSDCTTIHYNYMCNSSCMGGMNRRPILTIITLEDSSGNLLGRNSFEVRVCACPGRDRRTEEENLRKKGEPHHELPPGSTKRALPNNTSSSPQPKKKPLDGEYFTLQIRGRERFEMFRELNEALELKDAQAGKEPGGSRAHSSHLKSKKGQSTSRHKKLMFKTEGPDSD
Outline: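 NCI-H358 cells pre-induced 24 h with 10 ng/ml doxycycline to express N-terminal eGFP-delta133p53alpha, then dosed 24 h at 37C without doxycycline; fixed, Hoechst-stained, GFP intensity by laser scanning cytometry, normalized to DMSO (0%) and 57.5 uM 5-azacytidine (100%).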

[2] = target: Cellular tumor antigen p53 (Homo sapiens) (UniProt P04637); experiment: Primary qHTS for small molecule compounds that upregulate eGFP-tagged delta133p53alpha (in C-terminal) cells. (AID 2060324); conditions: NCI-H358 delta133p53alpha-eGFP (C-terminal tag), GFP fluorescence imaging, 24 h; series mostly up to 57.5 µM;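 further: 0% = DMSO wells and 100% = 57.5 µM 5-azacytidine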
Outline: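 NCI-H358 cells with doxycycline-inducible D133p53a-eGFP (C-terminal tag), pre-induced 24 h with 100 ng/ml doxycycline, plated 800/well in doxycycline-free medium and treated 24 h at 37 °C with compound titrations. Cells were then fixed and Hoechst-stained, and GFP intensity was read by laser scanning cytometry.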

[3] = target: Aldehyde dehydrogenase, mitochondrial (Homo sapiens) (UniProt P05091); experiment: qHTS for Inhibitors of the Aldehyde Dehydrogenase Family (ALDH2) Validation screens (AID 2061302; active means well fitted inhibition curve with a large enough effect; title and protocol of this record describe different tests;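 further: plate controls were DMSO vehicle for no effect and maximal DPI positive control response for full effect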); conditions: ALDH inhibition qHTS; series mostly up to 42.6 µM
[4] = target: Retinaldehyde dehydrogenase 3 (Homo sapiens) (UniProt P47895); experiment: qHTS for Inhibitors of the Aldehyde Dehydrogenase Family (ALDH1A3) Validation screen (AID 2061312); conditions: ALDH1A3 enzyme inhibition qHTS validation, fluorescence; series mostly up to 84.7 µM; further: on the % scale 0 is the no-effect control and ±100 the full control effect; nearly all actives have a fitted effect of over 45% in size
[5] = BET inhibitor-based combinations targeting novel dependencies in MECOM-rearranged (r) AML: SET-2 cell line (AID 2202231); conditions: SET-2 AML cells viability, CellTiter-Glo luminescence, 48 h; viability: active compounds read low, concentration not given here;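 further: plate controls were DMSO treated cells for no effect and wells without cells for full effect; nearly all actives have a fitted effect of over 35% in size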
Outline: (§1)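 Luminescent ATP readout (CellTiter-Glo) after 48 hr drug exposure gives viability. Curves span 11 concentrations and are normalized to DMSO and empty wells. Activity is reported as area under the curve and its Z-transform within each cell line.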

[6] = BET inhibitor-based combinations targeting novel dependencies in MECOM-rearranged (r) AML: OCI-AML3 cell line (AID 2202232); conditions: CellTiter-Glo luminescence, 48 h; Potency: OCI-AML3 viability; series mostly up to 46 µM;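 further: plate controls were DMSO vehicle wells for no effect and wells without cells for full effect; nearly all actives have a fitted effect of over 35% in size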
Outline: as §1

[7] = BET inhibitor-based combinations targeting novel dependencies in MECOM-rearranged (r) AML: MV-4-11 cell line (AID 2202233); conditions: MV-4-11 AML viability, CellTiter-Glo luminescence, 48 h; series mostly up to 46 µM;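 further: plate controls were DMSO for no effect and blank wells for full effect; nearly all actives have a fitted effect of over 45% in size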
Outline: (§2)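 Luminescent ATP readout (CellTiter-Glo, 15 min at room temperature) after 48 hr drug exposure gave viability. Dose-response curves, normalized to DMSO and empty-well controls, were summarized as area under the curve and its mean-centred Z-score.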

[8] = BET inhibitor-based combinations targeting novel dependencies in MECOM-rearranged (r) AML: HNT-34 cell line (AID 2202234); conditions: HNT-34 AML viability, CellTiter-Glo luminescence, 48 h; series mostly up to 46 µM;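 further: plate controls were vehicle wells for no effect and cell-free wells for full effect; nearly all actives have a fitted effect of over 35% in size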
Outline: as §2

[9] = BET inhibitor-based combinations targeting novel dependencies in MECOM-rearranged (r) AML: UCSD-AML1 cell line (AID 2202235); conditions: UCSD-AML1 AML cells viability, CellTiter-Glo, 48 h; series mostly up to 46 µM;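 further: plate controls were DMSO vehicle wells for no effect and blank wells for full effect; nearly all actives have a fitted effect of over 40% in size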
Outline: as §2

[10] = BET inhibitor-based combinations targeting novel dependencies in MECOM-rearranged (r) AML: AML-191 cell line (AID 2202236;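 further: plate controls were vehicle wells for no effect and wells without cells for full effect; nearly all actives have a fitted effect of over 35% in size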); conditions: AML-191 viability, CellTiter-Glo luminescence, 48 h; series mostly up to 46 µM
Outline: as §1

[11] = BET inhibitor-based combinations targeting novel dependencies in MECOM-rearranged (r) AML: AML-194 cell line (AID 2202237;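 further: plate controls were vehicle wells for no effect and wells without cells for full effect; nearly all actives have a fitted effect of over 40% in size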); conditions: AML-194 (MECOM-r AML) viability, CellTiter-Glo, 48 h; series mostly up to 46 µM
Outline: as §1

CCSC(=N)N
inactive: activation [1] -32.7% | Potency [2] | Potency [3] | Potency [4]

COC(=O)C(C)(N)Cc1ccc(O)cc1 (stereo not drawn)
inactive: activation [1] -5.7% | Potency [2] | Potency [3] | Potency [4]

CN1CCN2c3ccccc3Cc3ccccc3C2C1 (stereo not drawn)
inactive: activation [1] -35.4% | Potency [2] | Potency [3] | Potency [4]

CCN(CC)CCNC(=O)c1cc(S(C)(=O)=O)ccc1OC
inactive: activation [1] -10% and -17.5% | Potency [2] | Potency [3] | Potency [4]

OCC1O[C@H](O)C(Cl)C(O)C1O (stereo partly drawn)
inactive: activation [1] -8.54% | Potency [2] | Potency [3] | Potency [4]

FC(F)(F)c1ccccc1-n1ccnc1
inactive: activation [1] 8.47% and -16.2% | Potency [2] | Potency [3] | Potency [4]

COCCOc1cc2nc[nH]c(=O)c2cc1OCCOC
inactive: activation [1] -30.8% | Potency [2] | Potency [3] | Potency [4]

C[C@@H](CN1CCC(Cc2ccccc2)CC1)[C@@H](O)c1ccc(O)cc1
inactive: activation [1] -9.23% | Potency [2] | Potency [3] | Potency [4]

COC(=O)[C@H](NC(=O)c1cc(-c2ccccc2)nc2ccccc12)c1ccccc1
inactive: activation [1] 6.75% | Potency [2] | Potency [3] | Potency [4]

Cc1cccc(C)c1NC(=O)C(C)N (stereo not drawn)
inactive: activation [1] 10.9% and -14% | Potency [2] | Potency [3] | Potency [4]

c1cnc2c(c1)ccc1cccnc12
inactive: activation [1] -78.4% | Potency [2] | Potency [3] | Potency [4]

CC(=O)SC1CC2=CC(=O)CC[C@]2(C)C2CC[C@@]3(C)C(CC[C@@]34CCC(=O)O4)C12 (stereo partly drawn)
inactive: activation [1] -47.2% | Potency [2] | Potency [3] | Potency [4]

CC(=O)SCC[N+](C)(C)C
inactive: activation [1] -8.68% | Potency [2] | Potency [3] | Potency [4]

CSc1ccccc1N1CCN(CCCCCC(=O)NC2CCCc3ccccc32)CC1 (stereo not drawn)
inactive: activation [1] -61.7% | Potency [2] | Potency [3] | Potency [4]

O=C(O)CN(CCN(CC(=O)O)CC(=O)O)CCN(CC(=O)O)CC(=O)O
inactive: activation [1] -33.2% | Potency [2] | Potency [3] | Potency [4]

CCOC(=O)[C@H](CCc1ccccc1)N[C@@H](C)C(=O)N1[C@H](C(=O)O)C[C@H]2CCCC[C@@H]21
inactive: activation [1] -16.3% | Potency [2] | Potency [3] | Potency [4]

Nc1nc2c(ncn2COC(CO)CO)c(=O)[nH]1
inactive: activation [1] -11.7% | Potency [2] | Potency [3] | Potency [4] | viability [5] 113% | Potency [6] | Potency [7] | Potency [8] | Potency [9] | Potency [10] | Potency [11]

COc1ccc(CCN(C)CCCC(C#N)(c2cc(OC)c(OC)c(OC)c2)C(C)C)cc1OC (stereo not drawn)
inactive: activation [1] -8.73% | Potency [2] | Potency [3] | Potency [4]

CNC[C@H](O)c1ccc(O)c(O)c1
inactive: activation [1] 2.51% and 2.46% and 10.6% | Potency [2] | Potency [3] | Potency [4] | viability [5] 103% | Potency [6] | Potency [8] | Potency [9] | Potency [10] | Potency [11]

O=C1N(c2ccccc2)c2ccccc2C1(Cc1ccncc1)Cc1ccncc1
inactive: activation [1] 10.9% and -8.78% and -29% | Potency [2] | Potency [3] | Potency [4] | viability [5] 104% | Potency [6] | Potency [7] | Potency [10] | Potency [11]
